Measured values reported in ChEMBL document CHEMBL1961873, “Compounds: GSK PKIS; Assays: Nanosyn kinase panel” (2012).
“And” between values parts separate entries of the source, which are not always exact repeats. Equal values may be shown once.

Tests used:
[1] = biological target: Serine/threonine-protein kinase MARK2 (Homo sapiens) (UniProt Q7KZI7); details: at 1 µM
[2] = biological target: PAS domain-containing serine/threonine-protein kinase (Homo sapiens) (UniProt Q96RG2); details: at 0.1 µM
Sequence of PAS domain-containing serine/threonine-protein kinase (Homo sapiens) (Q96RG2 whole entry, the tested form may be a part, canonical isoform): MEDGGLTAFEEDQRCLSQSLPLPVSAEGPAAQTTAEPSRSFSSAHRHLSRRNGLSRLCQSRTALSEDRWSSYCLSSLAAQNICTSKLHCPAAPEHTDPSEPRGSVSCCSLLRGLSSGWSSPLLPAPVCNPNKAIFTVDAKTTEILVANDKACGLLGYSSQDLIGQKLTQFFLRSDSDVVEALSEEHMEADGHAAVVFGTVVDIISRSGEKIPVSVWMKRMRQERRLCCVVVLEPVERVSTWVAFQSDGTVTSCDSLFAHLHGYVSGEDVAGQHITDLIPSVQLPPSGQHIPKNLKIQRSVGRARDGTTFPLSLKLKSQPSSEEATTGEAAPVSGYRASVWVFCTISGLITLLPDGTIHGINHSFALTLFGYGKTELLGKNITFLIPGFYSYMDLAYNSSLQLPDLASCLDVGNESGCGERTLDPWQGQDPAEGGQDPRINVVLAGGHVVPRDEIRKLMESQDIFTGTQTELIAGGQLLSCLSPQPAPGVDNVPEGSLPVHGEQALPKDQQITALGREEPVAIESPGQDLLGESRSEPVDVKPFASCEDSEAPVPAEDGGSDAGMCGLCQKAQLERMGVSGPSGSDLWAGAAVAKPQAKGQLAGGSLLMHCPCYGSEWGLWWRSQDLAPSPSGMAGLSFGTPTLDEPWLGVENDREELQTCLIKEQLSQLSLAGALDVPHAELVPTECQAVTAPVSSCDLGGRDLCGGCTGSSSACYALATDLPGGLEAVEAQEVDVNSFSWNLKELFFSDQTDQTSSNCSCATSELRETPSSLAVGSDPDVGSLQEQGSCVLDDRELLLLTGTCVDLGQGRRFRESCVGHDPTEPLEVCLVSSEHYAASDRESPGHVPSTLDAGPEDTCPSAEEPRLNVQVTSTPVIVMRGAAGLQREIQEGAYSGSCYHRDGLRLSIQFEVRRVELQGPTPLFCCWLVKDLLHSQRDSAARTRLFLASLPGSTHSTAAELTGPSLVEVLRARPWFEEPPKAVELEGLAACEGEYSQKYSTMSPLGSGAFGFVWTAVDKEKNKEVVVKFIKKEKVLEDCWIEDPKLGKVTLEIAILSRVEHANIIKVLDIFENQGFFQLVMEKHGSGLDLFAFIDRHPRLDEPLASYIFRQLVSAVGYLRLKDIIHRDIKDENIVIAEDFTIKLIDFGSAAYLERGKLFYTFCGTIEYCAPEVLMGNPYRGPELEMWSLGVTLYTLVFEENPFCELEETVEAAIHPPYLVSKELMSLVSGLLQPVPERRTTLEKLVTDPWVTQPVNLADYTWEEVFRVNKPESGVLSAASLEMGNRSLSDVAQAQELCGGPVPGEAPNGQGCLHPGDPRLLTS

[3] = biological target: PAS domain-containing serine/threonine-protein kinase (Homo sapiens) (UniProt Q96RG2); details: at 1 µM
[4] = biological target: Phosphorylase b kinase gamma catalytic chain, skeletal muscle/heart isoform (Homo sapiens) (UniProt Q16816); details: at 0.1 µM
Sequence of Phosphorylase b kinase gamma catalytic chain, skeletal muscle/heart isoform (Homo sapiens) (Q16816 whole entry, looked up, canonical isoform): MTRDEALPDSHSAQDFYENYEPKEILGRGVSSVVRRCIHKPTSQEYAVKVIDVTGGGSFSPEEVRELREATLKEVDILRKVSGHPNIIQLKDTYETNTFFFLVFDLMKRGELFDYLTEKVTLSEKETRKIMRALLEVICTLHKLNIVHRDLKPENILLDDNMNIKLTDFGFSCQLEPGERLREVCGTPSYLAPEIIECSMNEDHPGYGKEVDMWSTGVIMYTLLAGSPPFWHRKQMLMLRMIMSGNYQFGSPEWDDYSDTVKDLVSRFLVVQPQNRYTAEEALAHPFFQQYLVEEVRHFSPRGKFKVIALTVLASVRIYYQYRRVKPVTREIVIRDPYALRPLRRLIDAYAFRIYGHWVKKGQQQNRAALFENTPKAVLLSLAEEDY

[5] = biological target: Phosphorylase b kinase gamma catalytic chain, skeletal muscle/heart isoform (Homo sapiens) (UniProt Q16816); details: at 1 µM
[6] = biological target: T1, Phosphorylase b kinase gamma catalytic chain, liver/testis isoform (Homo sapiens) (UniProt P15735); details: at 0.1 µM
T1 sequence (whole entry): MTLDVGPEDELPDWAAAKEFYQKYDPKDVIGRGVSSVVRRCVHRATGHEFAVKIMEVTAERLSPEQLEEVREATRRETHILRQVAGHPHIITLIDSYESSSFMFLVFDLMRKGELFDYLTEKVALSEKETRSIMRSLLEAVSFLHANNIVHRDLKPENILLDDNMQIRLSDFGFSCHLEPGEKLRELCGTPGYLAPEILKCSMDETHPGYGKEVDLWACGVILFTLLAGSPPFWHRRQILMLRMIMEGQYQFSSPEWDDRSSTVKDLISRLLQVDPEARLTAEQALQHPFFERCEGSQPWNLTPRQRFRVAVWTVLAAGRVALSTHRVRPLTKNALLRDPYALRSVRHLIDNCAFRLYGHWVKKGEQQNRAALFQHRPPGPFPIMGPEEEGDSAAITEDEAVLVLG

[7] = biological target: T1, Phosphorylase b kinase gamma catalytic chain, liver/testis isoform (Homo sapiens); details: at 1 µM
[8] = biological target: Serine/threonine-protein kinase pim-1 (Homo sapiens) (UniProt P11309); details: at 0.1 µM
Sequence of Serine/threonine-protein kinase pim-1 (Homo sapiens) (P11309 whole entry, looked up): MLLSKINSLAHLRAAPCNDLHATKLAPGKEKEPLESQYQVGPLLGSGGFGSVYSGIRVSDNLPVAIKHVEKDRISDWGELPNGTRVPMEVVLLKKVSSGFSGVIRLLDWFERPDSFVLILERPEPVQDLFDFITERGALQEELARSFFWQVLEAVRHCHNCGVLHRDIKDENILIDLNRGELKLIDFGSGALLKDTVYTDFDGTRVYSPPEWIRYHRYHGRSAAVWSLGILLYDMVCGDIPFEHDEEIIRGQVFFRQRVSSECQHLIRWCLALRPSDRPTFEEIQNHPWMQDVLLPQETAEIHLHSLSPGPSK

[9] = biological target: Serine/threonine-protein kinase pim-1 (Homo sapiens) (UniProt P11309); details: at 1 µM
[10] = biological target: Serine/threonine-protein kinase pim-2 (Homo sapiens) (UniProt Q9P1W9); details: at 0.1 µM;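 note: reported value is the mean percent inhibition of PIM2, measured in the GSK PKIS kinase inhibitor set screen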
Sequence of Serine/threonine-protein kinase pim-2 (Homo sapiens) (Q9P1W9 whole entry, looked up): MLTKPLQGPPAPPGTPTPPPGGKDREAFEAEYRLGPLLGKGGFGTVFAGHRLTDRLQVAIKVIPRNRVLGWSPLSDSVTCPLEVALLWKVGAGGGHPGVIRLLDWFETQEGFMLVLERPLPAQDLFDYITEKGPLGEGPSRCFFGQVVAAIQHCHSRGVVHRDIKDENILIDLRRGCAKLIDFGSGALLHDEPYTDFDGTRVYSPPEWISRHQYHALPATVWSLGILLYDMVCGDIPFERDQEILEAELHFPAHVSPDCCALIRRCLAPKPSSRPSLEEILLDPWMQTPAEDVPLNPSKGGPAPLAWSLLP

Sequence of Serine/threonine-protein kinase MARK2 (Homo sapiens) (Q7KZI7 whole entry, the tested form may be a part): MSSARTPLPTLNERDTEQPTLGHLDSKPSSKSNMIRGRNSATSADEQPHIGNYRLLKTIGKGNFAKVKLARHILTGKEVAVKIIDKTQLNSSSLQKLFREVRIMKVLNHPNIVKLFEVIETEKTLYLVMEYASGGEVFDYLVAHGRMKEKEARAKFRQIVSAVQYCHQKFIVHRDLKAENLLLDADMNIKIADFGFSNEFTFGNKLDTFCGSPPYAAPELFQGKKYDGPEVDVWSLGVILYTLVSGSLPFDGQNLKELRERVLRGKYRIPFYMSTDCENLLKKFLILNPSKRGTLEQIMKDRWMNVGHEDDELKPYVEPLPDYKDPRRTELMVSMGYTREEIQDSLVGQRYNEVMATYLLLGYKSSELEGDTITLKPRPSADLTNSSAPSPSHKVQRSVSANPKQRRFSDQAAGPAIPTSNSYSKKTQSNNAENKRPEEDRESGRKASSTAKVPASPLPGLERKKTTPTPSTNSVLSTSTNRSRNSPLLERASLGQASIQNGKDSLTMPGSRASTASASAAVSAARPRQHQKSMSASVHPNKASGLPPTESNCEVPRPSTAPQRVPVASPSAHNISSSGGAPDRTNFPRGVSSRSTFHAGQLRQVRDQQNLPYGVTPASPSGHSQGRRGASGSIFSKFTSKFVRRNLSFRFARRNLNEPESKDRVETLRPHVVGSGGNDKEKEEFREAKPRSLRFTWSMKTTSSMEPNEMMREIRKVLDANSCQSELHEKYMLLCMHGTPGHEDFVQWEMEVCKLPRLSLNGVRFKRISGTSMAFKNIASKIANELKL

| Compound | inhibition [1] | inhibition [2] | inhibition [3] | inhibition [4] | inhibition [5] | inhibition [6] | inhibition [7] | inhibition [8] | inhibition [9] | inhibition [10] |
| --- | --- | --- | --- | --- | --- | --- | --- | --- | --- | --- |
| CNC(=O)c1cncc(/C=C/c2ccccc2C)c1 | 0.45% | 0.44% | 0.95% | 4.3% | 7.61% | 6.36% | 7.42% | 0.05% | 2.22% | 0.15% |
| Fc1ccc(Nc2nccc(-c3c(-c4ccc(C(F)(F)F)cc4)nn4ncccc34)n2)cc1F | 2.64% | 0.46% | -1.14% | -0.56% | 1.84% | 3.81% | 0.35% | 1.07% | 0.89% | 0.92% |
| NS(=O)(=O)c1cccc(N/C=C2\C(=O)Nc3ccccc32)c1 | 12.6% | -0.26% | -1.04% | 7.73% | 33.3% | 5.62% | 13.4% | 0.75% | 0.73% | -0.33% |
| NS(=O)(=O)c1ccc(N/N=C2\C(=O)Nc3cccc(CCc4ccncc4)c32)cc1 | 4.73% | 1.68% | 1% | 4.94% | 11.7% | 0.33% | -0.92% | 0.54% | 1.13% | 0.11% |
| Cc1ccc(-c2cc3c(NC(=O)C4CC4)ncnc3o2)cc1 | 3.45% | 0.53% | 0.26% | 3.62% | 9.89% | 4.46% | 1.83% | 0.73% | 1.91% | 0.35% |
| Nc1ncnc2occ(-c3ccc(NC(=O)Nc4cc(C(F)(F)F)ccc4F)cc3)c12 | 2.65% and 0.89% | 0.79% and 0.18% | 0.2% and -0.5% | 0.08% and -0.25% | 4.52% and 6.47% | 2.69% and -2.51% | -1.12% and -5.1% | 0.97% and 0.53% | 1.19% and 2.46% | 0.22% and 0.7% |
| Cc1c2ccc(N(C)c3ccnc(Nc4cccc(S(N)(=O)=O)c4)n3)cc2nn1C | 4.84% | 0.26% | -1.92% | 4.4% | 7.27% | 4.88% | 3.28% | 0.43% | 1.01% | -3.44% |
| CS(=O)(=O)Nc1ccc(-c2cc(-c3ccccc3)cc(C(N)=O)c2N)cc1 | 4.64% | -0.01% | -0.36% | 1.44% | 4.26% | 1.4% | 0.02% | 0.69% | 1.67% | -0.48% |
| CS(=O)(=O)CCNCc1ccoc1-c1ccc2ncnc(Nc3ccc(OCc4ccccc4)cc3)c2c1 | -2.18% | 1.27% | 0.16% | 2.12% | 3.12% | 0.65% | 0.15% | 0.23% | -0.94% | 0.1% |
| Fc1cccc(COc2ccc(Nc3ncncc3C#Cc3ccccc3)cc2Cl)c1 | 1.05% | 0.76% | 1.64% | 3.8% | 5.87% | 5.59% | 8.15% | 0.46% | 1.07% | 0.52% |
| CC1=C(C(=O)Nc2ccc3[nH]nc(C)c3c2)C(c2ccc(C(F)(F)F)cc2)CC(=O)N1 (stereo not given) | 4.76% | 0.2% | -1.78% | 4.32% | 0.7% | 2.48% | -2.45% | 1.05% | 0% | 0% |
| Nc1nonc1-c1nc2cnccc2n1C1CC1 | 17.9% and 14.9% | 0.62% and -0.65% | 1.08% and 0.92% | 5% and 3.93% | 7.51% and 3.48% | 4.1% and 2.66% | 1.15% and 2.16% | 12.4% and 13.8% | 56.3% and 59.1% | 1.57% and -2.36% |
| N#Cc1cccc(Nc2ncc(-c3ccccc3)o2)c1 | -0.47% | 0.37% | 2.05% | 2.95% | 12.9% | 1.85% | 6.04% | 0.15% | 0.29% | 0.1% |
| CCOc1ccc2c(-c3ccnc(Nc4cc(OC)cc(C(F)(F)F)c4)n3)cnn2n1 | 1.23% | 0% | 0.64% | 1.57% | 0.94% | 0.61% | 0.99% | 0.51% | -0.17% | -0.46% |
| O=C(O[C@H]1CN[C@H](C#Cc2cc3ncnc(Nc4ccc5c(cnn5Cc5ccccc5)c4)c3s2)C1)N1CCOCC1 | 1.58% | 1.66% | 0.95% | 2.11% | 6.5% | -0.83% | -1.47% | -1.14% | -0.83% | -0.43% |
| CN1CCC(C(=O)Nc2n[nH]c3nc(-c4ccc(O)cc4)c(Br)cc23)CC1 | 2.87% and -0.48% | 0.12% and 1.36% | 1.4% and -0.48% | 7.58% and -0.16% | 16.1% and 3.32% | 4.67% and 1.73% | 9.01% and 2.52% | 5.3% and 6.07% | 34.8% and 33.4% | -0.97% and 1.73% |
